Screens: PubChem BioAssay, National Center for Advancing Translational Sciences (NCATS)
IMPase Li cell – cell-permeable IMPase inhibitors with lithium potentiation. CHO-M1 cells, IP1 TR-FRET (IP-One), carbachol + lithium. Potency, µM (titrated, usually from 59.4 µM), without a hit: at the highest dose activity, negative = IMPase inhibition, most hits filed as inhibitors. 210,000 tested, 0.35% active. AID 1457; active = well fitted inhibition curve with a large enough effect; inconclusive = small, poorly fitted or top-dose-only effect; inactive = no such curve, though single readings can be large or run the other way;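 note: IP1 builds up when IMPase is blocked and the TR-FRET signal falls; potency is the fitted concentration of half-maximal effect; plate controls were basal vehicle for no effect and high inhibitor control for full effect; nearly all actives have a fitted effect of over 50% in size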
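Lithium-sensitised IP1 accumulation assay; M1-expressing CHO cells treated 30 min at 37C with compound. Competitive antibody detection by time-resolved FRET followed a 10 min room-temperature lysis step.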
IMPase cell inh – cell-permeable inhibitors of inositol monophosphatase (IMPase). CHO-M1 cells, IP1 accumulation, HTRF TR-FRET ratio. inhibition (IP1 accumulation), % at 46.1 µM. AID 901. P97697. 120,000 tested, under 10 active; active = well fitted curve in the direction sought with a large enough effect in the signal ratio, not every such curve was filed as active; inconclusive = small, poorly fitted or top-dose-only effect, or a change in a side signal; inactive = no such curve, though single readings can be large or run the other way; the % refers to the signal ratio;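 note: cells stimulated with carbachol in lithium chloride buffer; plate controls were DMSO basal wells for no effect and reference inhibitor wells for full effect; higher means more IMPase inhibition seen as more IP1 and lower FRET ratio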
Target sequence (P97697 whole entry, looked up): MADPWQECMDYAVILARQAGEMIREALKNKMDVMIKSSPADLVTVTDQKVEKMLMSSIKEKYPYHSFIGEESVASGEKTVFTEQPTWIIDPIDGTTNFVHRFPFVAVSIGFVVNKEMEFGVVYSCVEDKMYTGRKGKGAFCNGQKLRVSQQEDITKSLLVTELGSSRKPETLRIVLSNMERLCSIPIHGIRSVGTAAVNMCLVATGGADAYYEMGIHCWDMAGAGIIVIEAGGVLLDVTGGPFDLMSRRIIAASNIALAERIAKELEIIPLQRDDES
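Measured: the HTRF emission ratio (665/620 nm) plus the 620 nm donor channel, each fitted to the Hill equation to give AC50. Cells were CHO-M1 given compounds up to 46 uM and a 30 min carbachol stimulation at 37C.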
ALDH1A1 inh – inhibitors of human aldehyde dehydrogenase 1A1; P00352; Purified ALDH1A1, NADH fluorescence, propionaldehyde substrate; Potency, µM (titrated, usually from 75.3 µM), inactives show at the highest dose activity, negative = inhibition, most hits filed as inhibitors; 220,000 tested, 7.3% active;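 note: potency is the fitted concentration of half-maximal effect; plate controls were no enzyme wells and a reference inhibitor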
HPGD block – HPGD (human) dehydrogenase inhibition | purified HPGD, NADH fluorescence kinetic, PGE2 substrate | AID 894 | P15428 | 150,000 tested, 4.3% active | Potency, µM, inactives show top-dose activity change, negative = inhibition, usual class: inhibitors; note: potency is the fitted concentration of half-maximal effect
Target sequence (P15428 whole entry, looked up): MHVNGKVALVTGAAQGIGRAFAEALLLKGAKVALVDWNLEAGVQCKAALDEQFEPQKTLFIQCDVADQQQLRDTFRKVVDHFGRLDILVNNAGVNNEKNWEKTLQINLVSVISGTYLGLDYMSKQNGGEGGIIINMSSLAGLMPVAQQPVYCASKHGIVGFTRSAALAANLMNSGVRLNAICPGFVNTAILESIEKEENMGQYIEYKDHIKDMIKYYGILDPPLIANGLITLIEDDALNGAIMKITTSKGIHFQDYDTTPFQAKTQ
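20 nM HPGD preincubated 15 min at room temperature with compound in 50 mM Tris-HCl pH 8, 0.01% Tween 20. Started with 1 mM NAD+ and 30 uM prostaglandin E2; NADH fluorescence (360/450 nm) read 5 times over 30-s intervals, last minus first.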
PNC assembly inh – inhibitors of perinucleolar compartment assembly | PC3M PTB-GFP, PNC prevalence imaging, 16 h; hits give low values | activity change (PNC), negative = inhibition, % at 10 µM | 140,000 tested, 3.1% active | AID 2417;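 active = readout at or below -70, meaning at least 70% loss of cells showing the perinucleolar compartment, a nuclear body marking cancer cells; inconclusive = readout between -30 and a set limit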;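 note: plate controls were DMSO wells for no effect and camptothecin positive control wells for full effect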
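Compounds are pinned in duplicate onto adhered PC3M cells stably expressing GFP-tagged PTB and incubated 16 h at 37 C. Cells are then fixed, nuclei stained with Hoechst, and PNC-positive cells counted.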
* marks the source's active call; other numbers are inactive results; ? = inconclusive; . = not tested or not shown; ! = not active in a repeat; [ ] = dose if it differs, or a comment. Sampled rows, rich in hits. Any-hit rate of the full collection: about 11%. Unless noted, calls come from the whole dose curve; as a rule, active = well fitted inhibition curve with a large enough effect (not every such curve was filed as active); inconclusive = small, poorly fitted or top-dose-only effect, or another doubt; inactive = no such curve, though single readings can be large or run the other way. Unless noted, % is set by controls: 0 for no effect and ±100 for the full control effect.

SMILES | IMPase Li cell | IMPase cell inh | ALDH1A1 inh | HPGD block | PNC assembly inh
O=c1n(Cc2cc3c(cc2Cl)OCO3)c(=O)n2n1CC[C@H]1/C(=N\OCc3ccccc3)[C@H]3O[C@@H]3[C@@H](O)[C@@H]12 | . | . | -10%[13.5 µM] | . | .
CC1CCC(NC(=O)Nc2cccs2)CC1 (configuration not stated) | 26%[38.3 µM] | 3 | ? | ? | 39
O=C(Nc1c(C(=O)O)oc2ccc(Br)cc12)c1ccccc1 | -2%[38.3 µM] | 2 | 28µM* | ? | 31
C=C(C)[C@@H]1CCC2(C(=O)O)CC[C@]3(C)[C@H](CC[C@@H]4[C@@]5(C)CCC(=O)C(C)(C)[C@@H]5CC[C@]43C)[C@@H]12 (some centres not stated) | 17% | . | 8% | -14% | -95*
COCCNC(=O)c1cc(-c2cccc(OC)c2)on1 | 4%[38.3 µM] | 7 | 8% | 25µM* | ?
CN(C)c1ccc(/C=C(\C#N)c2ccccn2)cc1 | 4% | . | 9.5µM* | -22% | 13
Cc1ccsc1/C=C/C1=Cc2c(sc(NC(=O)CSc3n[nH]c(N)n3)c2C#N)C(C)(C)C1 | -7%[38.3 µM] | 1 | ? | ? | -29
COc1ccc2nc(COC(=O)c3cccc([N+](=O)[O-])c3)c(C(C)=O)[n+]([O-])c2c1 | . | . | -6% | . | .
COc1ccc(-n2c(=S)[nH]c3cc(C(=O)NCCCN4CCCC4=O)ccc3c2=O)cc1OC | -10%[38.3 µM] | 7 | 2.5µM* | -6% | 2
COc1ccccc1C(=O)C1CCCN(C(=O)CCc2ccccn2)C1 (configuration not stated) | 11% | . | 18µM* | . | .
O=C(CO/N=C/c1ccccc1O)N1CCc2ccccc21 | -1% | . | 10µM* | -8% | -20
O=C(CC(SCc1ccco1)c1ccc(O)cc1)c1cccs1 (configuration not stated) | 9%[38.3 µM] | 3 | 13µM* | -13% | 49
COc1ccc(NC(=O)C2CCN(Cc3cnn(-c4ccccc4)c3-n3cccc3)CC2)cc1OC | 11%[38.3 µM] | 17 | ? | -7% | -8
CCCN1C(=O)/C(=C/c2ccco2)SC1=Nc1ccc(OC)cc1 | 10%[38.3 µM] | 9 | 13µM* | -6% | 28
Cc1ccccc1C(=O)NCc1nnc(SCC(=O)N2CCN(c3ccccc3)CC2)n1C | 17%[38.3 µM] | 9 | 10µM* | 0% | ?
CCCCn1c(=O)nc2n(-c3ccc(F)cc3)c3ccccc3cc-2c1=O | . | -8 | . | . | .
CCCCC#CC1C=CC(Oc2ccc(OC)cc2)C(CO)O1 (configuration not stated) | . | . | 2%[13.5 µM] | . | .
O=[N+]([O-])c1c(NCCO)cc(N2CCCCC2)c2nonc12 | 14% | . | ? | . | .
CSc1nc(C)c2cc(C)oc2n1 | 15%[38.3 µM] | -6 | -5% | -13% | 24
Cc1cc(C)nc(SCc2nnc(SCC(=O)Nc3cc(C(F)(F)F)ccc3Cl)o2)n1 | 13%[38.3 µM] | -8 | 3% | ? | 59
O=C(c1cccc(F)c1)N1CCC2(CC1)CCN(c1cccc(-c3ccccc3)c1)CC2 | 15% | . | ? | -16% | .
C/C(=N\NC(=O)c1ccccc1O)c1c(O)cc(C)oc1=O | -6%[38.3 µM] | 7 | ? | ? | 19
COCCNC(=O)/C(C#N)=C/c1cccc(/C=C(\C#N)C(=O)NCCOC)c1 | 16% | . | ? | 25µM* | ?
O=C(CCl)Nc1cccn2ncnc12 | 28%[38.3 µM] | -4 | 3.2µM* | -5% | 46
CN(C(Cc1ccc(OS(=O)(=O)c2cccc3cnccc23)cc1)C(=O)N1CCN(c2ccccc2)CC1)S(=O)(=O)c1cccc2cnccc12 (configuration not stated) | 2% | . | 14µM*! | . | .
SMILES | IMPase Li cell | IMPase cell inh | ALDH1A1 inh | HPGD block | PNC assembly inh
CN(Cc1ccccc1)C(=O)[C@H](Cc1ccc2ccccc2c1)NC(=O)[C@@H]1CCCN1C(=O)Nc1ccccc1[N+](=O)[O-] | 14% | . | -4% | -6% | .
CCCOc1ccc(OCCSc2nnc(N)s2)cc1 | 15%[38.3 µM] | 1 | 7% | 5µM* | 20
CCOc1ccc(C(=O)COc2ccc(NC(C)=O)cc2)cc1 | -8%[38.3 µM] | -3 | 0% | -21% | 2
O=C(c1cccnc1)N1CCc2ccccc2C1 | -12%[38.3 µM] | 1 | 2% | 32µM* | 11
Cc1ccc(C)c(OCCCC(=O)Nc2ccc(N3CCOCC3)cc2)c1 | 35%[38.3 µM] | 11 | -7% | -2% | -84*
CCc1cccc2c(C=C(C#N)C#N)cn(CC(=O)N3CCCCCC3)c12 | ? | -6 | -1% | 1% | -24
Cc1ccc(-n2ncc3c2ncn2c(-c4ccncc4)nnc32)cc1 | -4%[38.3 µM] | 2 | 7% | -4% | -91*
